Assays:
[1] = biological target: Rho-associated protein kinase 1 (Homo sapiens) (UniProt Q13464); settings: at 1 µM;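 also: reported values are mean percent inhibition of ROCK1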
[2] = biological target: Rho-associated protein kinase 2 (Homo sapiens) (UniProt O75116); settings: at 0.1 µM
[3] = biological target: Rho-associated protein kinase 2 (Homo sapiens) (UniProt O75116); settings: at 1 µM
[4] = biological target: Ribosomal protein S6 kinase alpha-1 (Homo sapiens) (UniProt Q15418); settings: at 0.1 µM
Chain of Ribosomal protein S6 kinase alpha-1 (Homo sapiens) (Q15418 whole entry): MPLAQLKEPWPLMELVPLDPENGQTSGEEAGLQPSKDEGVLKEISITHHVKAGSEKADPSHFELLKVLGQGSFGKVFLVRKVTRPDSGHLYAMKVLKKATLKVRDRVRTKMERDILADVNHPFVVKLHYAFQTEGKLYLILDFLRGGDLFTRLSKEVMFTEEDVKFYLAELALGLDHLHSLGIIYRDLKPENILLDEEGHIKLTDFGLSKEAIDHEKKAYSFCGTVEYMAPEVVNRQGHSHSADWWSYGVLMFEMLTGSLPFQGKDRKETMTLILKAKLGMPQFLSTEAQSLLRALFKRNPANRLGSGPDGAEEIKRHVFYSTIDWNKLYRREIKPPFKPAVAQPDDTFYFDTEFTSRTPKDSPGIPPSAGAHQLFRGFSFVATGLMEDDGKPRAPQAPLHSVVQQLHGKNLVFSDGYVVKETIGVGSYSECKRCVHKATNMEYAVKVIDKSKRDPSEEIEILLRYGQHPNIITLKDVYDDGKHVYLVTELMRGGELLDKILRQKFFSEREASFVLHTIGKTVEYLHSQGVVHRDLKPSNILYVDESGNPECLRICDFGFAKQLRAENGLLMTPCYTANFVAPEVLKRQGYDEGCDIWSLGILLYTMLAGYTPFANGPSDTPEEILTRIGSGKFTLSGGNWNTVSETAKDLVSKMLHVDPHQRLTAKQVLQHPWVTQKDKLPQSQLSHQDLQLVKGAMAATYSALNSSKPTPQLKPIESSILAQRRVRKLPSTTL

[5] = biological target: Ribosomal protein S6 kinase alpha-1 (Homo sapiens) (UniProt Q15418); settings: at 1 µM
[6] = biological target: Ribosomal protein S6 kinase alpha-3 (Homo sapiens) (UniProt P51812); settings: at 0.1 µM
[7] = biological target: Ribosomal protein S6 kinase alpha-3 (Homo sapiens) (UniProt P51812); settings: at 1 µM
[8] = biological target: Ribosomal protein S6 kinase alpha-2 (Homo sapiens) (UniProt Q15349); settings: at 0.1 µM
Chain of Ribosomal protein S6 kinase alpha-2 (Homo sapiens) (Q15349 whole entry): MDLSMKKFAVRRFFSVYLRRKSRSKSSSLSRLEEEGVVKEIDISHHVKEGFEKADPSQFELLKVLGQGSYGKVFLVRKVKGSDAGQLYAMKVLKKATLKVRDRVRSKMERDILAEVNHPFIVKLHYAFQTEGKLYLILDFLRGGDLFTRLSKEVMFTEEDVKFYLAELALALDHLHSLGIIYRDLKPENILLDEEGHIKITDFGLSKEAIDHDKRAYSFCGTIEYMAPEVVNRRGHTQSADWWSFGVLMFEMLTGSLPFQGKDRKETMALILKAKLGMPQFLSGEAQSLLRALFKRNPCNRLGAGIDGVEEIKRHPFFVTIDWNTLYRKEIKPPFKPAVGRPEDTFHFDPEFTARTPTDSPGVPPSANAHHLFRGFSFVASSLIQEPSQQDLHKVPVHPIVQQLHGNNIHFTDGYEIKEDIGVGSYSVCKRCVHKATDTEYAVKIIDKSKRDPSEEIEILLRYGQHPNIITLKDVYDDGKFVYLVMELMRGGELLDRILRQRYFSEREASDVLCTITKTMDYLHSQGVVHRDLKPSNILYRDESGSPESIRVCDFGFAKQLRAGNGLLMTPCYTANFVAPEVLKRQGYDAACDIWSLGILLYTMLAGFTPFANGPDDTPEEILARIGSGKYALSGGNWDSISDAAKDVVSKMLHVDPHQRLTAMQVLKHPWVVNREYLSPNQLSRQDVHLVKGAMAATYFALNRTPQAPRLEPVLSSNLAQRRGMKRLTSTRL

[9] = biological target: Ribosomal protein S6 kinase alpha-2 (Homo sapiens) (UniProt Q15349); settings: at 1 µM
[10] = biological target: Ribosomal protein S6 kinase alpha-6 (Homo sapiens) (UniProt Q9UK32); settings: at 0.1 µM
Chain of Ribosomal protein S6 kinase alpha-6 (Homo sapiens) (Q9UK32 whole entry): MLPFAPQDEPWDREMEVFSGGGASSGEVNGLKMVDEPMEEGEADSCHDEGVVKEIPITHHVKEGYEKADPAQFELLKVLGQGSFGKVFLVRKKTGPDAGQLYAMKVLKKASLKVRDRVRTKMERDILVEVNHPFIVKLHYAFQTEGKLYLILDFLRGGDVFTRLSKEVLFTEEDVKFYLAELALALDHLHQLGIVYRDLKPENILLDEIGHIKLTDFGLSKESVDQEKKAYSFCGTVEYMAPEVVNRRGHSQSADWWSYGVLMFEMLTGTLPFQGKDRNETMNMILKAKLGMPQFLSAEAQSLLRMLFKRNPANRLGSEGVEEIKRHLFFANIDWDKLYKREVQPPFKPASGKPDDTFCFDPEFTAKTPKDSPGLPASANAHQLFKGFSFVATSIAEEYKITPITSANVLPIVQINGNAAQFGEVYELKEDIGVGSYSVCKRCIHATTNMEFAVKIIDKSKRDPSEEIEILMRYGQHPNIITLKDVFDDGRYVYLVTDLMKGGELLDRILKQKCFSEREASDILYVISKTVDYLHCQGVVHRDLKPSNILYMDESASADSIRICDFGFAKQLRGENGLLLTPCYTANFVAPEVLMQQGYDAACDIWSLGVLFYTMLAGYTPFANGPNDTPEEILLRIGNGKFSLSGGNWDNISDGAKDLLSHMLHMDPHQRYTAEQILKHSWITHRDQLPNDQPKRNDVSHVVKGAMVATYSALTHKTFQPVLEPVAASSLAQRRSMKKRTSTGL

[11] = biological target: Ribosomal protein S6 kinase alpha-6 (Homo sapiens) (UniProt Q9UK32); settings: at 1 µM
[12] = biological target: T1, Serine/threonine-protein kinase Sgk1 (Homo sapiens) (UniProt O00141); settings: at 0.1 µM
T1 sequence (whole entry): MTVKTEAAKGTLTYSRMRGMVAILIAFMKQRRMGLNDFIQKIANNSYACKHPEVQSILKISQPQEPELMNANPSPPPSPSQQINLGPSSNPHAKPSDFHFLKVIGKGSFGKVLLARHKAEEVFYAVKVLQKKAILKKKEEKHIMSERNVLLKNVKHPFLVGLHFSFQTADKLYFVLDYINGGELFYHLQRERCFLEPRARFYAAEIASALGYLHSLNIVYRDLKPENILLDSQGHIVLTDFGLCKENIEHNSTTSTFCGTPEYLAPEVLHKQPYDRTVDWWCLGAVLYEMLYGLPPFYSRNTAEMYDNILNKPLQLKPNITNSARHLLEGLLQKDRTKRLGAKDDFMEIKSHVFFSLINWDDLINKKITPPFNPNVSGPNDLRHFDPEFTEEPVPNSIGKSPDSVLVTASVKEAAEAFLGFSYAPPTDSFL

[13] = biological target: T1, Serine/threonine-protein kinase Sgk1 (Homo sapiens); settings: at 1 µM
[14] = biological target: T2, Serine/threonine-protein kinase Sgk2 (Homo sapiens) (UniProt Q9HBY8); settings: at 0.1 µM
T2 sequence (whole entry): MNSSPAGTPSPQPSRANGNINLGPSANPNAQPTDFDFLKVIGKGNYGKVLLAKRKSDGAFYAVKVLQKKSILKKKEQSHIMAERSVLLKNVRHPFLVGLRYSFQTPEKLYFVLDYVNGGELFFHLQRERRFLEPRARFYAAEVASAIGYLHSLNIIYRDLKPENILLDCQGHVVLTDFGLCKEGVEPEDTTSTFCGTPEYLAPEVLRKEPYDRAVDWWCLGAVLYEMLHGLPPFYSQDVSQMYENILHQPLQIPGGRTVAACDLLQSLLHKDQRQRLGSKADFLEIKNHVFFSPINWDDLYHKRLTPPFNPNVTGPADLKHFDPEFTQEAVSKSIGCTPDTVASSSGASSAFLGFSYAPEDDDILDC

[15] = biological target: T2, Serine/threonine-protein kinase Sgk2 (Homo sapiens); settings: at 1 µM
[16] = biological target: T3, Serine/threonine-protein kinase Sgk3 (Homo sapiens) (UniProt Q96BR1); settings: at 0.1 µM
T3 sequence (whole entry): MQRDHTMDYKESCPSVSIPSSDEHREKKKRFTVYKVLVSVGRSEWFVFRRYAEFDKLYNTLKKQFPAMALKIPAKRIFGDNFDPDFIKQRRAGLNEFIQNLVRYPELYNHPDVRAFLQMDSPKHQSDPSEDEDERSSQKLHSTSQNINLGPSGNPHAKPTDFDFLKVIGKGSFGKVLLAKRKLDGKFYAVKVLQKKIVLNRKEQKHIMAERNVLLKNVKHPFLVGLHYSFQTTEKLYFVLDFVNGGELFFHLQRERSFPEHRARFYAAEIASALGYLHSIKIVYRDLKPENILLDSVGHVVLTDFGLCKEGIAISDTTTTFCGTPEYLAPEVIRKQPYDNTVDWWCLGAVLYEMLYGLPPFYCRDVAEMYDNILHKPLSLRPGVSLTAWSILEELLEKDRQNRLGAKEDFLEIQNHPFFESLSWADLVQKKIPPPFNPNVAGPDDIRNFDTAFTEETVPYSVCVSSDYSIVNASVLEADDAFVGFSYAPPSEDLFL

[17] = biological target: T3, Serine/threonine-protein kinase Sgk3 (Homo sapiens); settings: at 1 µM
[18] = biological target: 5'-AMP-activated protein kinase catalytic subunit alpha-1 (Homo sapiens) (UniProt Q13131); settings: at 0.1 µM
[19] = biological target: 5'-AMP-activated protein kinase catalytic subunit alpha-1 (Homo sapiens) (UniProt Q13131); settings: at 1 µM
[20] = biological target: 5'-AMP-activated protein kinase catalytic subunit alpha-2 (Homo sapiens) (UniProt P54646); settings: at 0.1 µM;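 also: mean inhibition measured on the AMPK complex of alpha2, beta1 and gamma1 subunits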

Chain of Rho-associated protein kinase 2 (Homo sapiens) (O75116 whole entry, looked up): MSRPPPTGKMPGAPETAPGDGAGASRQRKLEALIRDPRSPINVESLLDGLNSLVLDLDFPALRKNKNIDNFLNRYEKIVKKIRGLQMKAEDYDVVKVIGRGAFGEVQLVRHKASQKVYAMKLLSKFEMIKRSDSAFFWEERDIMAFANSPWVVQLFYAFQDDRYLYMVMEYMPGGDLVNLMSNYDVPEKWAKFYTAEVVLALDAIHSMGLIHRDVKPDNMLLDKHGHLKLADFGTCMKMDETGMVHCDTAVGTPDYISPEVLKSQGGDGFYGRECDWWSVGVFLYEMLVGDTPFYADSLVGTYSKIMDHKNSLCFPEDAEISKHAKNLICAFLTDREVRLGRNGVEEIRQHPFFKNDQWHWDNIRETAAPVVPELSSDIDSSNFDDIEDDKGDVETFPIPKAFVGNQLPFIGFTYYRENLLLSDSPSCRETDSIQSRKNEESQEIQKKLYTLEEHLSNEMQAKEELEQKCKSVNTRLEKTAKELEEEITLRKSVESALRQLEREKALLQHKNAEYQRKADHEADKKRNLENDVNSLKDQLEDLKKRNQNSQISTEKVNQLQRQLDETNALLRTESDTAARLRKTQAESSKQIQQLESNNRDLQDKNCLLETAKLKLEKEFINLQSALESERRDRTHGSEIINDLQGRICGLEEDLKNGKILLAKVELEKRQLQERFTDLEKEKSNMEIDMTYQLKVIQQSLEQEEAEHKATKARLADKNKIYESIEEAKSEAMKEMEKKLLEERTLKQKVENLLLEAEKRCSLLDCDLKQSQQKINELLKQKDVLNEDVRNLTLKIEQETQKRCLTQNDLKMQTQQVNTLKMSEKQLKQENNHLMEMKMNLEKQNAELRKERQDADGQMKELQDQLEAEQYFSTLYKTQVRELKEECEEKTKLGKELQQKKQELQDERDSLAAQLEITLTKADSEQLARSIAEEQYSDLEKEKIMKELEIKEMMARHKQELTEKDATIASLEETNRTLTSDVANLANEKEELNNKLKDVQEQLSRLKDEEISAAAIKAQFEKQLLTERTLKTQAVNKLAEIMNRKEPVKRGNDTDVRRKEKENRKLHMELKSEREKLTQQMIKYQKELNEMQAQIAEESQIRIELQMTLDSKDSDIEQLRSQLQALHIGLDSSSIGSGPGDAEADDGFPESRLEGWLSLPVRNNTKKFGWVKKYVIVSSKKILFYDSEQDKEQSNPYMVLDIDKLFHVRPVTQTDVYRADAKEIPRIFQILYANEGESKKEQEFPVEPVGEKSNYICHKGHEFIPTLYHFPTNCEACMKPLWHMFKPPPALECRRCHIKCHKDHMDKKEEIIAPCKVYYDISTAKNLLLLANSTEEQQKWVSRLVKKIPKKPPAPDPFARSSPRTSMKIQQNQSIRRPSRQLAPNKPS
Chain of Rho-associated protein kinase 1 (Homo sapiens) (Q13464 2-1354 limits assumed): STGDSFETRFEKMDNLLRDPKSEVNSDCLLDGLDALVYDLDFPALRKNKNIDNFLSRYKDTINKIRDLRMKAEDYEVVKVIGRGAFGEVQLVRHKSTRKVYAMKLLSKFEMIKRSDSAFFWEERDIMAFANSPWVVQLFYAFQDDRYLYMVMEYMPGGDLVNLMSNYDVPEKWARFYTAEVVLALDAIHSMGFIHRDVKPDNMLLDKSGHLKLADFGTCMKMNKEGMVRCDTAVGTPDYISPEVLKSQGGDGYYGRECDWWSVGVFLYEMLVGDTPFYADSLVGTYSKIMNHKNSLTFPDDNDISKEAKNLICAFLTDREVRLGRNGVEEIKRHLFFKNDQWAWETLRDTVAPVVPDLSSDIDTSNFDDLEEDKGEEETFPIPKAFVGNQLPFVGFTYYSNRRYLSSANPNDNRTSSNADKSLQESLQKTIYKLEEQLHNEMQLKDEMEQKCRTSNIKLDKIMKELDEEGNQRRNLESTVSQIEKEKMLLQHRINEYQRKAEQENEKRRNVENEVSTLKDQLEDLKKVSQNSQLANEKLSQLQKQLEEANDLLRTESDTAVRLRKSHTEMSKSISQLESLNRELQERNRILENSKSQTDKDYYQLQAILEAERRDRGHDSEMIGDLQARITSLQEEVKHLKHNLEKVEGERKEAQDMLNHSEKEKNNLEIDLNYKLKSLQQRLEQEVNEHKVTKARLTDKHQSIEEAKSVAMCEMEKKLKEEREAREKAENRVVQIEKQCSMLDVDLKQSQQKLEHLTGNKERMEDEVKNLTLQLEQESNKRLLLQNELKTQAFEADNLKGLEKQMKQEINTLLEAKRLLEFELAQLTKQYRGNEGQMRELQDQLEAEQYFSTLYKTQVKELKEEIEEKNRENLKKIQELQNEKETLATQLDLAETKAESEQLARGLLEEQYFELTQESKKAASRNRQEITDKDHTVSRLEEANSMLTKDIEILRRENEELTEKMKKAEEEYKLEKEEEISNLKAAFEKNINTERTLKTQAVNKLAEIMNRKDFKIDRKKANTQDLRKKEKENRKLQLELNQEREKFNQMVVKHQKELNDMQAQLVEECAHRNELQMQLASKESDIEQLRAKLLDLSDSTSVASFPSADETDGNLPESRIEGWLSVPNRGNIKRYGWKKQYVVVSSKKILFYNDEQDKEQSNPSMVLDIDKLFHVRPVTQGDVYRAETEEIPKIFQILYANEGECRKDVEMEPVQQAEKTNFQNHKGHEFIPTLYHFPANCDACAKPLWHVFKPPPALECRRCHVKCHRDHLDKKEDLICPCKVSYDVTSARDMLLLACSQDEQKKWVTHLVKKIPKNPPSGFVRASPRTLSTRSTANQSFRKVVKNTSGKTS

Compound | inhibition [1] [%] | inhibition [2] [%] | inhibition [3] [%] | inhibition [4] [%] | inhibition [5] [%] | inhibition [6] [%] | inhibition [7] [%] | inhibition [8] [%] | inhibition [9] [%] | inhibition [10] [%] | inhibition [11] [%] | inhibition [12] [%] | inhibition [13] [%] | inhibition [14] [%] | inhibition [15] [%] | inhibition [16] [%] | inhibition [17] [%] | inhibition [18] [%] | inhibition [19] [%] | inhibition [20] [%]
CCN1CCC(CC(=O)Nc2n[nH]c3nc(-c4cccs4)c(Br)cc23)CC1 | -0.45 | -0.91 | 0.3 | -1.31 | -0.49 | -0.78 | -0.3 | -1.79 | 0.38 | -1.6 | 1.64 | -1.12 | -1.95 | -5.07 | -0.81 | -2.7 | -2.06 | -0.96 | 4.08 | 3.33
Cc1ccc(NC(=O)c2ccnc(N3CCCC3)c2)cc1-c1ccc(C(=O)NCC2CC2)cc1 | 7.68 | 5.19 | 7.89 | 3.15 | 5.01 | 2.42 | 6.09 | 3.89 | 5.23 | 2.53 | 4.24 | 5.73 | 4.14 | 2.67 | 6.84 | 1.32 | 1.99 | 6.18 | 7.1 | 6.89
CC1=C(C(=O)Nc2ccc3[nH]ncc3c2)C(c2ccc3ccccc3c2)CC(=O)N1 (configuration not stated) |  | 77 | 84.2 | 3.94 | 26.4 | 2.4 | 21.3 | 2.26 | 13.7 | 1.04 | 7.45 | 2.12 | 7.38 | 3 | 16.6 | 1.33 | 10.3 | 7.34 | 41 | 2.46
O=C1NC(=O)C(c2ccc(Cl)cc2)=C1Nc1ccc(Cl)c(C(=O)O)c1 | 1.07 | -1.68 | -2.33 | -0.77 | -0.61 | -1.11 | -1.86 | -1.33 | -1.11 | -1.33 | -1.03 | 1.08 | -1.96 | -3.55 | -0.77 | -1.08 | -4.32 | -0.6 | -0.54 | 0.26
CN1CCC(C(=O)Nc2n[nH]c3nnc(-c4ccccc4)cc23)CC1 | 1.3 | 3.27 | 7.43 | 2.04 | 3.41 | 1.58 | 3.98 | 2.42 | 3.15 | 0.86 | 1.86 | 3.01 | 6.62 | 4.36 | 3.52 | 2.89 | 5.04 | 5.95 | 5.95 | 4.12
O=C1Nc2ccc(C(=O)c3ccco3)cc2C1=Cc1cc(Cl)c(O)c(Cl)c1 | 7.03 | 2.19 | 12.1 | 3.17 | 11.9 | 0.85 | 6.32 | 1.45 | 9.07 | 1.47 | 12 | 1.08 | 5.11 | 1.59 | 3.35 | 1.55 | 2.25 | 4.48 | 21.4 | 3.01
COc1cc2c(cc1Nc1nc(N3CCc4ccccc43)c3cc[nH]c3n1)N(C(=O)CN(C)C)CC2 | 1.14 | 0.55 | -1.46 | 0.16 | 0.41 | 0.21 | -1.32 | 0.86 | 0.48 | 1.57 | 0.95 | 0.53 | 1.07 | -0.51 | 2.34 | 1.69 | -0.59 | 2.03 | 0.36 | -1.68
CCn1c(-c2nonc2N)nc2cncc(C(=O)N3CC[C@H](N)C3)c21 |  | 74.9 | 83.5 | 44.6 | 75.8 | 31.3 | 69.9 | 18.3 | 65.9 | 6.13 | 25 | 7.33 | 29.4 | 6.54 | 44.6 | 19.6 | 68.1 | 4.01 | 6.61 | 4.72
COc1ccc(COc2ccc(Cc3cnc(N)nc3N)cc2OC)cc1 | 2.94 | 1.54 | -1.22 | 1.36 | -1.81 | 0.78 | -0.8 | 0.01 | -1 | 0.69 | -0.61 | 5.08 | 1.31 | 4.24 | 3 | 2.57 | 1.28 | -0.17 | -0.28 | 2.65
CS(=O)(=O)CCN(CC#N)Cc1ccc(-c2ccc3ncnc(Nc4ccc(OCc5cccc(F)c5)c(Cl)c4)c3c2)o1 | 1.43 | 0.1 | 0.19 | -0.47 | -0.29 | -1.25 | -1.73 | 0.79 | 0.34 | -0.25 | -0.88 | 3.63 | 0.86 | 1.72 | -1.45 | 0.78 | 3.35 | 3.45 | 0.16 | 3.89
COc1ccc(-c2coc3ncnc(N)c23)cc1 | 3.53 | 3.52 | 1.94 | 1.72 | 0.94 | 1.05 | 1.66 | 2.4 | 2.21 | 1.93 | 2.17 | 2.68 | 1.67 | -1.21 | -0.41 | 2.69 | 2.97 | 2.92 | 3.4 | 4.54
CC1=C(C(=O)Nc2ccc3[nH]ncc3c2)C(c2ccc(Cl)c(Cl)c2)CC(=O)N1 (configuration not stated) | 91.8 | 71.2 | 89.9 | 3.44 | 23.6 | 1.88 | 18.9 | 0.64 | 13.2 | 0.12 | 5.82 | 0.54 | 6.57 | 0.96 | 8.76 | 1.38 | 10.8 | 6.35 | 34.8 | 1.12
COc1cc(C)c(NC(=O)CN(C)C)cc1Nc1nc(Nc2cccc(F)c2C(N)=O)c2cc[nH]c2n1 | 11.4 | 1.26 | 7.68 | 9.42 | 40.7 | 4.6 | 23.1 | 1.22 | 11.5 | 3.59 | 23.1 | 1.87 | -1.3 | 1.44 | 0.65 | 0.69 | 0.16 | 1.03 | 0.78 | 1.06
CC1=C(C(=O)Nc2ccc3[nH]ncc3c2)C(c2ccc(F)cc2)NC(=O)N1 (configuration not stated) |  | 64.1 | 74.5 | 2.36 | 15.7 | 2.28 | 11.2 | 2.36 | 7.93 | 2.07 | 2.82 | 1.11 | 7.18 | -1.1 | 4.13 | 4.02 | 6.8 | 3.82 | 20.4 | 3.59
